Assay outcomes (PubChem)
CHX counter: affects cycloheximide protein synthesis inhibition readout, counter-screen; cell reporter, cycloheximide protein synthesis inhibition counterscreen; max response, %; actives 12% (n = 300,000); in the data active = max response mostly above about 13%, no sharp cut-off; inactive = mostly below about 14%; note: read at 38.3 µM for the half of the compounds with a filed dose
TbPYK inhibitor: inhibitors of Trypanosoma brucei pyruvate kinase | Q57TT1 | TbPYK enzyme, Kinase-Glo Plus ATP luminescence, 45 min | Potency, µM (highest dose often 76.8 µM), hits mostly inhibitors | actives 0.12% (n = 410,000); note: nearly all actives have a fitted effect of over 50% in size
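Quantitative HTS: titrated library compounds versus trypanosomal pyruvate kinase in TEA buffer (pH 7.2) containing KCl, MgCl2, BSA and Tween-20. Reactions were initiated with ADP, 130 uM final. Kinase-Glo Plus luminescence was read after 45 min at RT.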
Shiga toxin inh: inhibitors of Shiga toxin in Vero cells | Vero cells, Shiga toxin protein synthesis inhibition reporter | inhibition, % at 38.7 µM | actives 9.2% (n = 290,000); in the data active = inhibition mostly above about 28%, no sharp cut-off; inactive = mostly below about 43%
RE007 growth inh: less growth of the S. pombe RE007 Vpr strain; S. pombe RE007 Vpr strain, BacTiter-Glo ATP luminescence, 24 h; Potency, µM (highest dose often 92.2 µM), usual class: inhibitors; actives 0.21% (n = 360,000); AID 651644; active = well fitted falling curve with a large enough effect; inconclusive = small, poorly fitted or top-dose-only effect; inactive = no such curve, though single readings can be large or run the other way; note: nearly all actives have a fitted effect of over 50% in size
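Fission yeast strain RE007, carrying one chromosomally integrated HIV-1 vpr copy, was seeded at OD 0.01 in PMG+AL medium with 23 nL pinned compound. After 24 h at 30 °C and 99% humidity, viability was read by BacTiter-Glo luminescence.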
FBPA Giardia inh: blocks Giardia fructose-bisphosphate aldolase activity. A8B2U2. purified Giardia FBPA. Potency, µM (top dose mostly 59.6 µM), actives largely listed as inhibitors. actives 0.71% (n = 290,000). AID 2451; note: nearly all actives have a fitted effect of over 55% in size
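40 nM FBPA preincubated 10 min at RT with compound (up to 57.5 uM final), then substrate plus GAPDH/TPI/NAD/arsenate coupling and diaphorase/resazurin added. Fluorescence read after 20 min at RT, 525/598 nm.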
LmPK inhibitor: LmPK (Leishmania mexicana) enzyme inhibition; Q27686; purified LmPK, Kinase-Glo ATP luminescence, 1 h; Potency, µM (doses to about 57.5 µM), actives largely listed as inhibitors; actives 0.37% (n = 290,000)
Target sequence (Q27686 whole entry, looked up): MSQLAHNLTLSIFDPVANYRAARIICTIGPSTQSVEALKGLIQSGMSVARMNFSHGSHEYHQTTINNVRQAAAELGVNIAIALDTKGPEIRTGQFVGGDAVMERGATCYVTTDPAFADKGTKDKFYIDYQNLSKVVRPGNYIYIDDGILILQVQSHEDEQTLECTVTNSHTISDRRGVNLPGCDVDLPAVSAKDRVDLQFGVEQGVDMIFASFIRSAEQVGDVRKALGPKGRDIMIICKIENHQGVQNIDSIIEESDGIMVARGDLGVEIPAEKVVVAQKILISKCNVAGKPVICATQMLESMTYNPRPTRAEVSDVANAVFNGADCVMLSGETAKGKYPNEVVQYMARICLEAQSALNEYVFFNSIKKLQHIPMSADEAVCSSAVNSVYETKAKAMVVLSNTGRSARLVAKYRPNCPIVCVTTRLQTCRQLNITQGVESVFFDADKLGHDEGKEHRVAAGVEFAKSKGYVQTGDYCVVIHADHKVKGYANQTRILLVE
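ATP generated from ADP (0.1 mM) and PEP (0.5 mM) by 0.1 nM LmPK over 1 h at room temperature (pH 7.2 imidazole buffer) was detected by coupled luciferase luminescence. Values were normalized to uninhibited and no-enzyme wells.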
Of the large screens only hits and unclear results are named; the others gave an inactive call. Many of the other results were omitted from the sample, so hits are more common in it than they were. Unless noted, calls come from the whole dose curve; as a rule, active = well fitted curve in the direction sought with a large enough effect; inconclusive = small, poorly fitted or top-dose-only effect, or another doubt; inactive = no such curve, though single readings can be large; an effect the other way counts as inactive or inconclusive.

CCOC(=O)c1ccc(NC(=O)CC2Sc3ncnn3C2=O)cc1 (stereo unspecified)	RE007 growth inh 31.6µM, FBPA Giardia inh inconclusive
Cc1ccc(/C=N/Nc2ccc(F)cc2F)s1	CHX counter 37, Shiga toxin inh 91
CC1(C)OC(=O)C(=NNc2ccc(Cl)cc2)C(=O)O1	CHX counter 60, Shiga toxin inh 63
COc1ccc(-c2csc(NC(=O)CSc3nc(C)nc4sc(C(=O)O)c(C)c34)n2)cc1	none
Cc1ccn(CC(=O)N2CCCC(C(=O)c3cccc4ccccc34)C2)n1 (stereo unspecified)	none
COc1cccc(NC(=O)C2CCN(S(=O)(=O)c3ccc4c(c3)C(C)(C)C(=O)N4C)CC2)c1	none
C=CCNC(=S)NNc1nc2c(c(=O)[nH]1)C1(CCCCC1)Cc1ccccc1-2	none
O=C(c1ccc(-c2ccccc2Cl)o1)N1CCCCCCC1	none (no result: CHX counter, Shiga toxin inh, FBPA Giardia inh, LmPK inhibitor)
CCCCN(C(=O)c1cccc(S(=O)(=O)N2CCCCC2)c1)C1CCS(=O)(=O)C1 (stereo unspecified)	none
COc1cc(SC)ccc1C(=O)Nc1ccc(OCC(=O)N2CCOCC2)cc1	CHX counter 16.5, Shiga toxin inh 60.9
Nc1nc(-c2ccco2)cs1	FBPA Giardia inh inconclusive
COc1ccc(NC(=O)C2Cc3ccccc3CN2S(=O)(=O)c2ccccc2)cc1OC (stereo unspecified)	none (no result: CHX counter, Shiga toxin inh, RE007 growth inh, FBPA Giardia inh, LmPK inhibitor)
Cc1nc2ccccn2c1-c1csc(NCc2ccco2)n1	CHX counter 15, FBPA Giardia inh inconclusive
Cc1cccc(NC(=O)CCN2CCN(c3ccccc3F)CC2)c1	none (no result: CHX counter, Shiga toxin inh, RE007 growth inh, FBPA Giardia inh, LmPK inhibitor)
COc1ccc(CC(=O)NCc2cccs2)cc1	none
CCCNC(=O)C1(C)CCCN(C(=O)c2ccccc2F)C1 (stereo unspecified)	none (no result: CHX counter, Shiga toxin inh, FBPA Giardia inh, LmPK inhibitor)
Cc1c(Cl)cccc1N1C(=O)CC(NNC(=O)c2cccnc2)C1=O (stereo unspecified)	none
COc1ccc(CC(=O)O/N=C(\N)c2ccccc2)cc1OC	CHX counter 38, Shiga toxin inh 42
C/C(=N/N=C(/C)c1cccs1)c1cccs1	CHX counter 31, Shiga toxin inh 73
O=C(Nc1nccs1)c1ccc(Cl)s1	CHX counter 20
Cc1ccc(Cn2ccn(Cc3ccc(C)cc3)c(=O)c2=O)cc1	none (no result: CHX counter, Shiga toxin inh, RE007 growth inh, FBPA Giardia inh, LmPK inhibitor)
COC(=O)C(C(C)=O)C1=C/C(=N\S(=O)(=O)c2ccc(C)cc2)c2ccccc2C1=O (stereo unspecified)	FBPA Giardia inh 13µM, LmPK inhibitor inconclusive
CSc1ccccc1NC(=O)c1cc(-c2ccc3c(c2)OCO3)on1	Shiga toxin inh 61.2
CC(C)c1ccc(/C=C2\SC(=O)N(CC(=O)NC3C=CS(=O)(=O)C3)C2=O)cc1 (stereo unspecified)	CHX counter 12
Cc1cc(C(=O)CSc2ccc(F)cc2)cc(C)c1O	CHX counter 35, Shiga toxin inh 61
COc1ccc(OC(=O)NCCc2ccccc2)cc1	CHX counter 33, Shiga toxin inh 62
COC(=O)Cc1ccc(NC(C)=O)cc1	none (no result: CHX counter, Shiga toxin inh, FBPA Giardia inh, LmPK inhibitor)
Cc1ccc(NC(=O)CCNS(=O)(=O)c2ccc3c(c2)c(=O)n(C)c(=O)n3C)cc1C	none
Brc1cccc2sc(N3CCCC3)nc12	CHX counter 34
c1csc(-c2csc(-c3cccs3)n2)c1	CHX counter 30.0, Shiga toxin inh 118.4
Cc1ccc(S(=O)(=O)Nc2ccc(-c3ccc(N4CCCCCC4)nn3)cc2)c(C)c1	none (no result: CHX counter, Shiga toxin inh, RE007 growth inh, FBPA Giardia inh, LmPK inhibitor)
C/C(=N\NC(=O)c1cccc2ccccc12)c1ccccn1	RE007 growth inh inconclusive
Cc1[nH]n(-c2ccccc2)c(=O)c1Sc1ccc(Cl)cc1	none
CCCCOc1ccc(C(=O)NCCc2ccccc2)cc1	CHX counter 42, Shiga toxin inh 91
Cc1cc(C(=O)CSc2ccc(Cl)cc2)cc(C)c1OC(=S)N(C)C	CHX counter 36, Shiga toxin inh 90
Cc1cccc(S(=O)(=O)NC(=O)C2(C)CCN2C(=O)Cc2ccc(C(C)(C)C)cc2)c1 (stereo unspecified)	none (no result: CHX counter, Shiga toxin inh, FBPA Giardia inh, LmPK inhibitor)
CCC(NC(=O)c1ccccc1NC(=O)c1ccco1)C(=O)NC1CCCCC1 (stereo unspecified)	CHX counter 22.5
COc1nccc(NCc2ccccc2)c1C#N	none (no result: CHX counter, Shiga toxin inh, FBPA Giardia inh, LmPK inhibitor)
Cc1ccc(Cl)cc1NC(=O)C(C)n1nc(-c2ccccc2)ccc1=O (stereo unspecified)	none (no result: CHX counter, Shiga toxin inh, RE007 growth inh, FBPA Giardia inh, LmPK inhibitor)
CCCCc1ccc(-c2nc(-c3ccncc3)no2)cc1	CHX counter 39, Shiga toxin inh 73
Cc1ccc(S(=O)(=O)c2nc(Nc3ccccc3)sc2Cl)cc1	none
COc1ccc(C(=O)NCC2(c3ccccc3)CCOCC2)cc1	CHX counter 36
Cc1c(C(=O)N2CCN(C3CCS(=O)(=O)C3)CC2)oc2ccc(Cl)cc12 (stereo unspecified)	none (no result: CHX counter, Shiga toxin inh, FBPA Giardia inh, LmPK inhibitor)
CC(=O)Nc1ccc(S(=O)(=O)N(C)c2ccc(O)cc2)cc1	none
C(=N/Nc1nccs1)/c1cccnc1	none
O=C(CN1CCCc2ccccc21)N/N=C/c1c(O)ccc2ccccc12	CHX counter 34, Shiga toxin inh 48
O=C1/C(=C/c2cccc(O)c2)SC(=S)N1CC1CCCO1 (stereo unspecified)	CHX counter 32, Shiga toxin inh 72
CC(=O)c1nnn(-c2c(F)cccc2F)c1C	CHX counter 12
COc1ccc2nc3oc(C(=O)Nc4ccc(OC)c(OC)c4)cc3cc2c1	LmPK inhibitor 22µM
CCOC(=O)Cn1nc(-c2ccccc2)c(-c2ccccc2)nc1=O	none
CC1(C(=O)NS(=O)(=O)c2cccc(OC(F)F)c2)CCN1C(=O)C1CCCCC1 (stereo unspecified)	none (no result: CHX counter, Shiga toxin inh, FBPA Giardia inh, LmPK inhibitor)
CC(=O)NCCC(=O)Nc1nc2c(ccc3ccccc32)s1	CHX counter 15
O=C(Nc1ccccc1)N(C1=NCCC1)c1ccccc1	none
O=C(c1ccc(N2CCOCC2)cc1)c1cccs1	CHX counter 30.5, Shiga toxin inh 53.2
COc1ccc(CC(=O)O/N=C(\N)c2ccc(OC)cc2)cc1	CHX counter 64, Shiga toxin inh 71
COc1ccccc1S(=O)(=O)N(C)C[C@@H]1OCc2cnnn2CCCC(=O)N([C@@H](C)CO)C[C@H]1C	none (no result: CHX counter, Shiga toxin inh, FBPA Giardia inh, LmPK inhibitor)
COc1ccc(/C=N/n2nnnc2N)c(OC)c1	CHX counter 23, Shiga toxin inh 28
O=C(/C=C/c1cccs1)c1cc(Cl)ccc1O	none
CC(=O)c1cccc(NC(=O)c2ccc(-c3ccccc3[N+](=O)[O-])o2)c1	CHX counter 70, Shiga toxin inh 51, FBPA Giardia inh 10µM
OC(COc1ccc(Cl)cc1)CSc1ccccn1 (stereo unspecified)	CHX counter 27, RE007 growth inh inconclusive
C=C1c2ccccc2NC(=S)N1Cc1ccc2c(c1)OCO2	CHX counter 41, Shiga toxin inh 65
Brc1ccc(-n2cnc(-c3ccccc3)c2)cc1	CHX counter 51.5, Shiga toxin inh 60.1
CC1CN(c2ccccc2)CCN1C(=O)c1cc(COc2c(F)cccc2F)on1 (stereo unspecified)	none
